# Data reported in PubChem BioAssay (NCI).
# The panel holds about 79,000 compounds, 15% with a hit somewhere; the sample as a whole holds those more often. A number with no mark means an inactive call. Active and inactive are the calls of the source. Rule as the data show it: active = growth inhibition above about 70%; inactive = the rest.
# What was measured:
# [1] = NCI Yeast Anticancer Drug Screen. Data for the rad52 strain (AID 147);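 also: 0% = growth of vehicle-treated control cultures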; details: S. cerevisiae rad52 mutant growth inhibition, stronger effect = higher value
# Summary of the method: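 Here a repair-compromised yeast strain receives each compound; its growth is then quantified and normalised to vehicle-only controls.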
# [2] = NCI Yeast Anticancer Drug Screen. Data for the wt1 strain (AID 149);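 also: 0% = growth of vehicle-treated wt1 cultures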; details: S. cerevisiae wt1 strain (SPY 50644) growth inhibition, stronger effect = higher value
# Summary of the method: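 The wt1 strain was treated with compounds, and growth was compared with vehicle-treated cultures to give inhibition.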
# [3] = NCI Yeast Anticancer Drug Screen. Data for the rad50 strain (AID 155);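 also: 0% = growth of vehicle-only cultures of the same strain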; details: S. cerevisiae rad50 strain growth inhibition, stronger effect = higher value
# Summary of the method: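 Cells are treated with compound, grown, and their growth is then scored against vehicle-only cultures of the same repair-deficient yeast strain.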
# [4] = NCI Yeast Anticancer Drug Screen. Data for the mec2-1 strain (AID 157); details: S. cerevisiae mec2-1 strain, stronger effect = higher value
# Summary of the method: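 Using mec2-1 yeast: add compound, measure growth, express inhibition versus vehicle-treated cultures.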
# [5] = NCI Yeast Anticancer Drug Screen. Data for the rad14 strain (AID 159);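 also: 0% = growth of vehicle-treated control cultures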; details: S. cerevisiae rad14 strain growth inhibition, stronger effect = higher value
# Summary of the method: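 Readout: yeast growth inhibition, referenced to vehicle-only cultures. Strain bears a defined alteration in DNA damage repair.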
# [6] = NCI Yeast Anticancer Drug Screen. Data for the sgs1 mgt1 strain (AID 161);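 also: 0% = growth of cultures given vehicle only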; details: S. cerevisiae sgs1 mgt1 strain, stronger effect = higher value
# Summary of the method: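 This yeast growth screen uses a strain with defined DNA-repair lesions; compound-treated growth is compared with vehicle-treated growth.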
# [7] = NCI Yeast Anticancer Drug Screen. Data for the CLN2oe strain (AID 163);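 also: 0% = growth of vehicle-only control cultures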; details: S. cerevisiae CLN2oe strain, stronger effect = higher value
# Summary of the method: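 Whole-cell yeast growth assay. A strain engineered for altered cell-cycle control received compound, and inhibition relative to vehicle-treated cultures was recorded.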
# [8] = NCI Yeast Anticancer Drug Screen. Data for the cln2 rad14 strain (AID 165);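 also: 0% = growth equal to vehicle treated cultures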; details: S. cerevisiae cln2 rad14 strain, stronger effect = higher value
# Summary of the method: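 Yeast strain cln2 rad14, bearing defects in cell cycle control and DNA repair, serves as the test system; values reflect growth inhibition compared with vehicle.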
# [9] = NCI Yeast Anticancer Drug Screen. Data for the bub3 strain (AID 167); details: S. cerevisiae bub3 mutant strain, stronger effect = higher value
# Summary of the method: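 Part of a panel of yeast mutants defective in DNA damage repair or cell cycle regulation. Each strain is grown with compound, and inhibition is calculated relative to solvent-treated cultures.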
# [10] = NCI Yeast Anticancer Drug Screen. Data for the wt2 strain (AID 169);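 also: 0% = growth of vehicle-treated yeast cultures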; details: S. cerevisiae wt2 strain growth inhibition, stronger effect = higher value
# Summary of the method: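 Treated yeast vs. vehicle-treated yeast: growth inhibition determined.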
# [11] = NCI Yeast Anticancer Drug Screen. Data for the mlh1 strain (AID 171);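 also: 0% = growth of vehicle-treated control cultures of the same strain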; details: S. cerevisiae mlh1 strain growth inhibition, stronger effect = higher value
# Summary of the method: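 A yeast strain with a defined genetic lesion serves as the test organism. Cultures receive compound or vehicle, and growth is measured.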
# [12] = NCI Yeast Anticancer Drug Screen. Data for the sgs1 strain (AID 173);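 also: 0% = growth of vehicle-only control cultures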; details: S. cerevisiae sgs1 mutant, stronger effect = higher value
# Summary of the method: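 A genetically defined yeast mutant is incubated with the test compound, and its growth is compared to that of the same strain given vehicle.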
# [13] = NCI Yeast Anticancer Drug Screen. Data for the mlh1 rad18 strain (AID 175); details: S. cerevisiae mlh1 rad18 strain growth inhibition, stronger effect = higher value
# Summary of the method: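 Steps: expose repair-defective yeast to compound; measure growth; express inhibition against vehicle-treated controls.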
# [14] = at 5.0 µM (retest, dose inferred, filed as 0.5)
# [15] = at 50.0 µM (retest, dose inferred, filed as 5.0)
compound,measurement,setting,value
CN1CCN(c2ccc3nc(-c4ccc5nc(-c6ccc(O)cc6)[nH]c5c4)[nH]c3c2)CC1,growth inhibition,[1]; at 1.2 µM,8%
same,growth inhibition,[1]; at 3.7 µM,-1%
same,growth inhibition,[1]; at 11.0 µM,98% (active)
same,growth inhibition,[1]; at 33.0 µM,38%
same,growth inhibition,[1]; at 100.0 µM,98% (active)
same,growth inhibition,[2]; at 1.2 µM,3%
same,growth inhibition,[2]; at 3.7 µM,5%
same,growth inhibition,[2]; at 11.0 µM,98% (active)
same,growth inhibition,[2]; at 33.0 µM,98% (active)
same,growth inhibition,[2]; at 100.0 µM,97% (active)
same,growth inhibition,[3]; at 1.2 µM,6%
same,growth inhibition,[3]; at 3.7 µM,13%
same,growth inhibition,[3]; [14],88% (active)
same,growth inhibition,[3]; at 11.0 µM,98% (active)
same,growth inhibition,[3]; at 33.0 µM,98% (active)
same,growth inhibition,[3]; [15],99% (active)
same,growth inhibition,[3]; at 50.0 µM,99% (active)
same,growth inhibition,[3]; at 100.0 µM,98% (active)
same,growth inhibition,[4]; at 1.2 µM,-4%
same,growth inhibition,[4]; at 3.7 µM,-17%
same,growth inhibition,[4]; [14],63%
same,growth inhibition,[4]; at 11.0 µM,97% (active)
same,growth inhibition,[4]; at 33.0 µM,97% (active)
same,growth inhibition,[4]; [15],99% (active)
same,growth inhibition,[4]; at 50.0 µM,99% (active)
same,growth inhibition,[4]; at 100.0 µM,97% (active)
same,growth inhibition,[5]; at 1.2 µM,-16%
same,growth inhibition,[5]; at 3.7 µM,-16%
same,growth inhibition,[5]; at 11.0 µM,97% (active)
same,growth inhibition,[5]; at 33.0 µM,97% (active)
same,growth inhibition,[5]; at 100.0 µM,97% (active)
same,growth inhibition,[6]; [14],43%
same,growth inhibition,[6]; [15],99% (active)
same,growth inhibition,[6]; at 50.0 µM,99.2% (active)
same,growth inhibition,[7]; at 1.2 µM,9%
same,growth inhibition,[7]; at 3.7 µM,6%
same,growth inhibition,[7]; at 11.0 µM,97% (active)
same,growth inhibition,[7]; at 33.0 µM,98% (active)
same,growth inhibition,[7]; at 100.0 µM,98% (active)
same,growth inhibition,[8]; [14],45%
same,growth inhibition,[8]; [15],99% (active)
same,growth inhibition,[8]; at 50.0 µM,97.8% (active)
same,growth inhibition,[9]; at 1.2 µM,-10%
same,growth inhibition,[9]; at 3.7 µM,-1%
same,growth inhibition,[9]; [14],84% (active)
same,growth inhibition,[9]; at 11.0 µM,97% (active)
same,growth inhibition,[9]; at 33.0 µM,98% (active)
same,growth inhibition,[9]; [15],99% (active)
same,growth inhibition,[9]; at 50.0 µM,99.2% (active)
same,growth inhibition,[9]; at 100.0 µM,97% (active)
same,growth inhibition,[10]; at 1.2 µM,-17%
same,growth inhibition,[10]; at 3.7 µM,-27%
same,growth inhibition,[10]; at 11.0 µM,97% (active)
same,growth inhibition,[10]; at 33.0 µM,98% (active)
same,growth inhibition,[10]; at 100.0 µM,98% (active)
same,growth inhibition,[11]; at 1.2 µM,-10%
same,growth inhibition,[11]; at 3.7 µM,-15%
same,growth inhibition,[11]; at 11.0 µM,98% (active)
same,growth inhibition,[11]; at 33.0 µM,97% (active)
same,growth inhibition,[11]; at 100.0 µM,97% (active)
same,growth inhibition,[12]; at 1.2 µM,-5%
same,growth inhibition,[12]; at 3.7 µM,2%
same,growth inhibition,[12]; at 11.0 µM,98% (active)
same,growth inhibition,[12]; at 33.0 µM,98% (active)
same,growth inhibition,[12]; at 100.0 µM,97% (active)
same,growth inhibition,[13]; [14],71% (active)
same,growth inhibition,[13]; [15],99% (active)
same,growth inhibition,[13]; at 50.0 µM,99.2% (active)
CCOC(=O)C1=C(C)NC(C)=C(C(=O)OCC)C1c1cccc([N+](=O)[O-])c1,growth inhibition,[1]; at 1.2 µM,-90%
same,growth inhibition,[1]; at 3.7 µM,-81%
same,growth inhibition,[1]; at 11.0 µM,-35%
same,growth inhibition,[1]; at 33.0 µM,17%
same,growth inhibition,[1]; at 100.0 µM,73% (active)
same,growth inhibition,[2]; at 1.2 µM,-53%
same,growth inhibition,[2]; at 3.7 µM,-41%
same,growth inhibition,[2]; at 11.0 µM,-22%
same,growth inhibition,[2]; at 33.0 µM,37%
same,growth inhibition,[2]; at 100.0 µM,88% (active)
same,growth inhibition,[3]; at 1.2 µM,-39%
same,growth inhibition,[3]; at 3.7 µM,0%
same,growth inhibition,[3]; [14],34%
same,growth inhibition,[3]; at 11.0 µM,31%
same,growth inhibition,[3]; at 33.0 µM,65%
same,growth inhibition,[3]; [15],80% (active)
same,growth inhibition,[3]; at 50.0 µM,90.8% (active)
same,growth inhibition,[3]; at 100.0 µM,88% (active)
same,growth inhibition,[4]; at 1.2 µM,-36%
same,growth inhibition,[4]; at 3.7 µM,-16%
same,growth inhibition,[4]; [14],35%
same,growth inhibition,[4]; at 11.0 µM,-10%
same,growth inhibition,[4]; at 33.0 µM,30%
same,growth inhibition,[4]; [15],76% (active)
same,growth inhibition,[4]; at 50.0 µM,37.1%
same,growth inhibition,[4]; at 100.0 µM,83% (active)
same,growth inhibition,[5]; at 1.2 µM,-39%
same,growth inhibition,[5]; at 3.7 µM,-32%
same,growth inhibition,[5]; at 11.0 µM,-17%
same,growth inhibition,[5]; at 33.0 µM,25%
same,growth inhibition,[5]; at 100.0 µM,88% (active)
same,growth inhibition,[6]; [14],-15%
same,growth inhibition,[6]; [15],22%
same,growth inhibition,[7]; at 1.2 µM,-31%
same,growth inhibition,[7]; at 3.7 µM,-34%
same,growth inhibition,[7]; at 11.0 µM,-23%
same,growth inhibition,[7]; at 33.0 µM,31%
same,growth inhibition,[7]; at 100.0 µM,87% (active)
same,growth inhibition,[8]; [14],45%
same,growth inhibition,[8]; [15],54%
same,growth inhibition,[9]; at 1.2 µM,-21%
same,growth inhibition,[9]; at 3.7 µM,-5%
same,growth inhibition,[9]; [14],29%
same,growth inhibition,[9]; at 11.0 µM,4%
same,growth inhibition,[9]; at 33.0 µM,22%
same,growth inhibition,[9]; [15],40%
same,growth inhibition,[9]; at 100.0 µM,73% (active)
same,growth inhibition,[11]; at 1.2 µM,-74%
same,growth inhibition,[11]; at 3.7 µM,-39%
same,growth inhibition,[11]; at 11.0 µM,-29%
same,growth inhibition,[11]; at 33.0 µM,51%
same,growth inhibition,[11]; at 100.0 µM,86% (active)
same,growth inhibition,[12]; at 1.2 µM,-18%
same,growth inhibition,[12]; at 3.7 µM,-14%
same,growth inhibition,[12]; at 11.0 µM,13%
same,growth inhibition,[12]; at 33.0 µM,60%
same,growth inhibition,[12]; at 100.0 µM,86% (active)
same,growth inhibition,[13]; [14],30%
same,growth inhibition,[13]; [15],75% (active)
same,growth inhibition,[13]; at 50.0 µM,90.7% (active)
